# Records with an inconclusive call do not appear. Values without a mark were called inactive. Activity calls are given as the source filed them. Calls follow the shape of the dose curve; as a rule, active = well fitted inhibition curve with a large enough effect; inconclusive = small, poorly fitted or top-dose-only effect; inactive = flat fitted curve, though single readings scatter.
# System: HaCat
# Assay: Cytotoxic Profiling of Annotated Libraries Using Quantitative High-Throughput Screening (AID 1296008); also: nearly all actives have a fitted effect of over 60% in size
# Details: Five cell lines viability, CellTiter-Glo ATP luminescence, 48-72 h; max response: stronger effect = lower value
# Summary of the method: (§1)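 Compounds were pin-transferred onto cells and incubated 48 or 72 hr at 37 degree Celsius, 95% humidity. CellTiter-Glo was added, plates sat 10 min at room temperature, then ATP-coupled luminescence was imaged as the viability read-out.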
# % is scaled to controls: 0 for no effect and ±100 for the full control effect.
row,Structure (SMILES),outcome
1,COc1cc(/C=C/C(=O)OC[C@H]2O[C@@H](OC3OC=C(C(=O)O)C4C(O)CC(C)(O)C34)[C@H](O)[C@@H](O)[C@@H]2O)cc(OC)c1O (some centres undefined),inactive
2,CC(=O)OC[C@]12[C@@H](OC(=O)c3ccoc3)C[C@@H]3[C@@H](OC(C)=O)[C@]1(OC3(C)C)[C@@](C)(O)C[C@H](OC(=O)c1ccoc1)[C@@H]2OC(=O)c1ccoc1,inactive
3,CC(=O)O[C@H]1C[C@@H](O)C(C)(C)C2C[C@@H](OC(C)=O)[C@]3(C)C(CC[C@@]4(C)[C@H](c5ccoc5)OC(=O)[C@H]5O[C@]543)[C@]21C (some centres undefined),inactive
4,CC(=O)OC12CC(C)C(O)C1/C=C(/COC1OC(CO)C(O)C(O)C1O)CCC1C(/C=C(\C)C2=O)C1(C)C (centres undefined),inactive
5,C=C(CCO[C@@H]1O[C@H](CO)[C@@H](O)[C@H](O)[C@H]1O)C(=O)O,inactive
6,Cc1cc(C(=O)N2Cc3cnn(C)c3Nc3ccccc32)ccc1CNC(=O)N1CCN(Cc2cc(O)cc(O)c2)CC1,inactive
7,O=C(O)C1(c2ccc(-c3ccc(Cl)c(Cl)c3)c(F)c2)CC1,inactive
8,C[C@@H]1O[C@@H](O[C@H]2[C@H](OC(=O)[C@]34CCC(C)(C)C[C@H]3C3=CCC5[C@@]6(C)C[C@@H](O)[C@@H](O)[C@@](C)(CO)C6[C@H](O)C[C@@]5(C)[C@]3(C)CC4)OC[C@H](O)[C@@H]2O)[C@H](O)[C@H](O)[C@H]1O[C@@H]1OC[C@@H](O)[C@H](O[C@H]2O[C@H](C)[C@@H](O)[C@H](O)[C@@H]2O)[C@H]1O (some centres undefined),inactive
9,COc1cc(C(=O)OC[C@@]2(O)CO[C@@H](O[C@H]3[C@H](Oc4ccc(O)cc4)O[C@H](CO)[C@@H](O)[C@@H]3O)[C@@H]2O)cc(OC)c1O,inactive
10,COc1cc(C2Oc3c(OC)cc(CCCO)cc3C2CO)ccc1O (centres undefined),inactive
11,CC1(C)C[C@H]2C=C(C=O)[C@]3(C(=O)O)C[C@]3(C)[C@H]2C1,inactive
12,CC(C)=CCC[C@](C)(O[C@@H]1O[C@H](CO[C@@H]2OC[C@H](O)[C@H](O)[C@H]2O)[C@@H](O)[C@H](O)[C@H]1O)[C@H]1CC[C@]2(C)[C@@H]1[C@H](O)C[C@@H]1[C@@]3(C)CC[C@H](O[C@@H]4O[C@H](CO)[C@@H](O)[C@H](O)[C@H]4O[C@@H]4O[C@H](CO)[C@@H](O)[C@H](O)[C@H]4O)C(C)(C)[C@@H]3CC[C@]12C,inactive
13,O=C(O)CC(CCc1ccccc1)OC1OC(CO)C(O)C(O)C1O (centres undefined),inactive
14,CC(C)(Oc1ccc(-c2nc3cc(Cl)ccc3s2)cc1)C(=O)O,inactive
15,COc1c2c(c(C)c3c1C(=O)OC3)OC1(C)CC(O)C34OC(O)(CCC3(C)C1C2)OC4(C)C (centres undefined),inactive
16,C=C1C2(C)CC3C4(C)OC(C5OC56C4=CC(=O)OC6(C)C)C3(C)C13C(=O)OC(C)C3(O)C2=O (centres undefined),inactive
17,CC(=O)OC/C(=C/C(=O)O)CC[C@@H]1C(CO)=CC[C@@H]2C(C)(C)CCC[C@@]12C,inactive
18,COc1cc(/C=C/c2ccccc2)c(C(=O)O)c(O)c1CC=C(C)C,inactive
19,COc1cc2c(cc1O)C(c1ccc(O)cc1)C(C)C(C)C2 (centres undefined),inactive
20,COc1c(O[C@@H]2O[C@H](CO)[C@@H](O)[C@H](O)[C@H]2O)c(CCC(=O)O)cc2ccoc12,inactive
21,C=C1[C@H](OC(C)=O)[C@H]2[C@@H](OC(=O)c3ccccc3)[C@@H](C)C[C@]2(O)[C@@H](OC(C)=O)[C@H](C)/C=C/C(C)(C)C(=O)[C@H](OC(C)=O)[C@H]1OC(C)=O,inactive
22,CC1(C)CCC[C@@]2(C)[C@H]1[C@H](O)C=C(CO)[C@]2(O)CO,inactive
23,NC(=O)[C@@H]1CC[C@H](c2ccc(OCc3ccccc3F)cc2)N1,inactive
24,CC1=C(CC/C(C)=C/C(=O)O)[C@@]2(C)CCCC(C)(C)C2CC1=O (some centres undefined),inactive
25,COc1ccc(-c2ccn(CC[C@](C)(C(=O)NO)S(C)(=O)=O)c(=O)c2)c(F)c1,inactive
26,CC(O)CCc1ccc(O[C@@H]2O[C@H](CO)[C@@H](O)[C@H](O)[C@H]2O)cc1 (some centres undefined),inactive
27,O=C(O)Cc1cn([C@@H]2O[C@H](CO)[C@@H](O)[C@H](O)[C@H]2O[C@@H]2O[C@H](CO)[C@@H](O)[C@H](O)[C@H]2O)c2ccccc12,inactive
28,C/C(=C\C(=O)C[C@@]12C(=O)O[C@]3(C)CC[C@H]1C[C@H]23)C(N)=O,inactive
29,C[C@@H]1C[C@@H](O)[C@@]2(CO)C(CO)=CCC[C@@H]2[C@@]12C[C@@H](c1ccoc1)OC2=O,inactive

# System: KB-3-1
# Assay: as above
# Details: Five cell lines viability, CellTiter-Glo ATP luminescence, 48-72 h; max response: stronger effect = lower value
# Summary of the method: as §1
Structure (SMILES),outcome,max response [%]
C=C1CCC2C(C)(C(=O)O)CCCC2(C)C1CC/C(C)=C\CO (centres undefined),inactive,–
CN[C@H](CNC(=O)N1CCC[C@@H]([C@@H](OCCNC(=O)OC)c2cccc(Cl)c2)C1)C[C@H]1CCCOC1,–,1.87
COc1cc(C2Oc3c(OC)cc(/C=C/C(=O)OC4CC(O)(C(=O)O)CC(O)C4O)cc3C2CO)ccc1O (centres undefined),–,9.01
CC[C@@H](C)[C@H](N)C(=O)N1Cc2ccccc2C1,–,-3.64
CC(=O)OC1CC(C(C)(C)O)OC2CCC3(C)OC4=C(C(=O)C=C5C(C)C(OC(C)=O)C6(C)C(C)OC546)C(O)C3C12C (centres undefined),–,5.34
C[C@@H]1O[C@@H](O[C@H]2[C@H](O)[C@@H](O)[C@H](OC[C@H]3O[C@@H](OC(=O)[C@]45CCC(C)(C)C[C@H]4C4=CCC6[C@@]7(C)C[C@@H](O)[C@H](O)[C@@](C)(CO)C7[C@H](O)C[C@@]6(C)[C@]4(C)CC5)[C@H](O)[C@@H](O)[C@@H]3O)O[C@@H]2CO)[C@H](O)[C@H](O)[C@H]1O (some centres undefined),inactive,–
CC1=CC(=O)C2C(C)(C)CCC[C@]2(C)[C@H]1CC[C@H](C)CC(=O)O (some centres undefined),inactive,–
C[C@H]1CC(=O)C2=C(C1)C(O)C(O)[C@@]1(O)[C@H]2C(=O)c2cccc(O)c2[C@@H]1O (some centres undefined),inactive,–
CC(=O)OC(C)(C)/C=C/C(=O)[C@](C)(O)C1[C@H](O)C[C@@]2(C)[C@@H]3CC=C4[C@@H](C[C@H](O[C@@H]5O[C@H](CO)[C@@H](O)[C@H](O)[C@H]5O)C(=O)C4(C)C)[C@]3(C)C(=O)C[C@]12C (some centres undefined),–,1.94
CC1CC(=O)[C@]2(O)C(C(=O)OCCc3ccc(O)c(O)c3)=CO[C@@H](O[C@@H]3O[C@H](CO)[C@@H](O)[C@H](O)[C@H]3O)[C@H]12 (some centres undefined),–,8.6
COc1cc(/C=C/C(=O)OC[C@H]2O[C@@H](OC3OC=C(C(=O)O)C4C(O)CC(C)(O)C34)[C@H](O)[C@@H](O)[C@@H]2O)cc(OC)c1O (some centres undefined),–,9.94
CC(=O)OC[C@]12[C@@H](OC(=O)c3ccoc3)C[C@@H]3[C@@H](OC(C)=O)[C@]1(OC3(C)C)[C@@](C)(O)C[C@H](OC(=O)c1ccoc1)[C@@H]2OC(=O)c1ccoc1,–,2.58
CC(=O)O[C@H]1C[C@@H](O)C(C)(C)C2C[C@@H](OC(C)=O)[C@]3(C)C(CC[C@@]4(C)[C@H](c5ccoc5)OC(=O)[C@H]5O[C@]543)[C@]21C (some centres undefined),inactive,–
CC(=O)OC12CC(C)C(O)C1/C=C(/COC1OC(CO)C(O)C(O)C1O)CCC1C(/C=C(\C)C2=O)C1(C)C (centres undefined),inactive,–
C=C(CCO[C@@H]1O[C@H](CO)[C@@H](O)[C@H](O)[C@H]1O)C(=O)O,inactive,–
Cc1cc(C(=O)N2Cc3cnn(C)c3Nc3ccccc32)ccc1CNC(=O)N1CCN(Cc2cc(O)cc(O)c2)CC1,inactive,–
O=C(O)C1(c2ccc(-c3ccc(Cl)c(Cl)c3)c(F)c2)CC1,–,-5.77
C[C@@H]1O[C@@H](O[C@H]2[C@H](OC(=O)[C@]34CCC(C)(C)C[C@H]3C3=CCC5[C@@]6(C)C[C@@H](O)[C@@H](O)[C@@](C)(CO)C6[C@H](O)C[C@@]5(C)[C@]3(C)CC4)OC[C@H](O)[C@@H]2O)[C@H](O)[C@H](O)[C@H]1O[C@@H]1OC[C@@H](O)[C@H](O[C@H]2O[C@H](C)[C@@H](O)[C@H](O)[C@@H]2O)[C@H]1O (some centres undefined),–,8.34
COc1cc(C(=O)OC[C@@]2(O)CO[C@@H](O[C@H]3[C@H](Oc4ccc(O)cc4)O[C@H](CO)[C@@H](O)[C@@H]3O)[C@@H]2O)cc(OC)c1O,–,-0.593
COc1cc(C2Oc3c(OC)cc(CCCO)cc3C2CO)ccc1O (centres undefined),inactive,–
CC1(C)C[C@H]2C=C(C=O)[C@]3(C(=O)O)C[C@]3(C)[C@H]2C1,–,6.21
CC(C)=CCC[C@](C)(O[C@@H]1O[C@H](CO[C@@H]2OC[C@H](O)[C@H](O)[C@H]2O)[C@@H](O)[C@H](O)[C@H]1O)[C@H]1CC[C@]2(C)[C@@H]1[C@H](O)C[C@@H]1[C@@]3(C)CC[C@H](O[C@@H]4O[C@H](CO)[C@@H](O)[C@H](O)[C@H]4O[C@@H]4O[C@H](CO)[C@@H](O)[C@H](O)[C@H]4O)C(C)(C)[C@@H]3CC[C@]12C,–,1.14
O=C(O)CC(CCc1ccccc1)OC1OC(CO)C(O)C(O)C1O (centres undefined),inactive,–
CC(C)(Oc1ccc(-c2nc3cc(Cl)ccc3s2)cc1)C(=O)O,–,5.1
COc1c2c(c(C)c3c1C(=O)OC3)OC1(C)CC(O)C34OC(O)(CCC3(C)C1C2)OC4(C)C (centres undefined),–,7.14
C=C1C2(C)CC3C4(C)OC(C5OC56C4=CC(=O)OC6(C)C)C3(C)C13C(=O)OC(C)C3(O)C2=O (centres undefined),–,7.16
CC(=O)OC/C(=C/C(=O)O)CC[C@@H]1C(CO)=CC[C@@H]2C(C)(C)CCC[C@@]12C,inactive,–
COc1cc(/C=C/c2ccccc2)c(C(=O)O)c(O)c1CC=C(C)C,–,6.27
COc1cc2c(cc1O)C(c1ccc(O)cc1)C(C)C(C)C2 (centres undefined),–,-7.89
COc1c(O[C@@H]2O[C@H](CO)[C@@H](O)[C@H](O)[C@H]2O)c(CCC(=O)O)cc2ccoc12,–,2.96

# Source: PubChem BioAssay (NCATS)
